Source: PubChem
KDM5B inhibitor = blocks human KDM5B histone demethylase activity; KDM5B demethylase, FDH-coupled NADH fluorescence (FDH is formaldehyde dehydrogenase); Potency, µM (titrated, usually from 57.7 µM), hits mostly inhibitors; 220,000 tested, 2.6% active; active means well fitted inhibition curve with a large enough effect; inconclusive means small, poorly fitted or top-dose-only effect; inactive means no such curve, though single readings can be large or run the other way; further: potency means the concentration at half of the fitted maximal effect; 0% is about no effect; nearly all actives have a fitted effect of over 70% in size
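Inhibition is measured as reduced NADH fluorescence generation from FDH coupling to formaldehyde release. Truncated KDM5BΔAP at 200 nM final acts on H3K4me3 peptide (12.5 µM in substrate mix) in pH 7.5 HEPES buffer with Tween-20, 30 min, room temperature.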
IP6K1 inh = IP6K1 kinase inhibition; Q92551; IP6K1 kinase, ADP-Glo luminescence, 2 h; hits give low values; activity change, % (series mostly up to about 58 µM); 140,000 tested, 0.81% active; AID 1645851; in the data active means activity change below about -25%; further: on the % scale 0 is the no-effect control and ±100 the full control effect
Target sequence (Q92551 whole entry, looked up): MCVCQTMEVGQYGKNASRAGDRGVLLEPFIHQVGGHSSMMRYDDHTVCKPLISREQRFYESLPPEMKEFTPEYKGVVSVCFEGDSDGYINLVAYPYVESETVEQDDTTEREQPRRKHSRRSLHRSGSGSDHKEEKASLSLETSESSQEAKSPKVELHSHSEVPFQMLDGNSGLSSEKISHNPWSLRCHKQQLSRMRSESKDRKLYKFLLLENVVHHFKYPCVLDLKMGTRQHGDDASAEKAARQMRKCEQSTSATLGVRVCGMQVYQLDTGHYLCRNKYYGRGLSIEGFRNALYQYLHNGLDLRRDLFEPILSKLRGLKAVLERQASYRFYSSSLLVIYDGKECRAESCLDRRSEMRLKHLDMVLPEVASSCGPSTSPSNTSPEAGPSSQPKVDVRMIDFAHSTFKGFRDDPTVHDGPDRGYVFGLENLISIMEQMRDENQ
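ADP-Glo luminescence measures ADP made by human IP6K1 during a 2 h RT reaction with ATP/IP6 (mix at 1.3 mM/130 uM); top library doses 57.5 and 19.1 uM final.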
Active calls of the source: *; i = inactive; ? = inconclusive; nt = no result given. Sampled rows, rich in hits. Any-hit rate of the full collection: about 2.7%.

SMILES | KDM5B inhibitor | IP6K1 inh
Cc1ccc(-c2cc3c(=O)n(CCNC(=O)Cc4ccsc4)ccn3n2)cc1C | i | -10.8
COc1ccc(-c2nc(-c3nnn4c3COC(c3ccc(C)cc3)C4)no2)c(OC)c1 (configuration not stated) | 20µM* | 1.9
COc1ccc(Cl)cc1NC(=O)COC(=O)c1[nH]c(C)c(C(C)=O)c1C | i | nt
O=C(NCC1CC1)C1CCCN(c2nc3ncccc3o2)C1 (configuration not stated) | ? | 2.5
O=C(Cc1c[nH]c2ncc(-c3ccccc3)cc12)NCCCn1ccnc1 | 39.8µM* | 3.6
Cc1cc(-c2nccc3c(=O)cc(N(C)c4ccccc4)oc23)ccn1 | ? | -12.8
O=C(C1CCCN([S+](=O)([O-])c2cccc(C(F)(F)F)c2)C1)N1CCCC(c2nc3ccncc3[nH]2)C1 (configuration not stated) | nt | 10.4
CCOc1ccc(CC(=O)NCc2nnc3ccc(-c4ccc(C)cc4)nn23)cc1 | ? | -19.8
Cc1nn(-c2ccccc2)c2c1C(C(C)C)N(C1CCN(C(=O)c3ccccn3)C1)C2=O (configuration not stated) | nt | 1.9
O=C(Cc1ccsc1)NCc1nnc2ccc(-c3ccc(Cl)cc3)nn12 | 25.1µM* | 40.9
O=C(C1CCCN1C(=O)c1cccc(-c2ccccn2)c1)N1CCC(Cc2ccccc2)CC1 (configuration not stated) | nt | 20.5
CCCNC(=O)Cn1nc(-c2cccc([N+](=O)[O-])c2)c2ccccc2c1=O | i | nt
O=C(Cn1ccn2nc(-c3ccccc3)c(CO)c2c1=O)Nc1cccc(F)c1 | 17.8µM* | 8.9
CC(C)(C)c1nc(C(=O)N2CCN(c3ncccn3)CC2)n2ccccc12 | 79.4µM* | -11.0
COc1cccc(COC(=O)c2ccccc2C(=O)c2ccccc2)c1 | i | nt
COCC(=O)N1CCc2c(sc3ncnc(N4CCN(C)CC4)c23)C1 | i | -0.8
COc1ccc(CN2CC(COc3ccccc3)C3(C2)CN(c2ccccc2)C3)cc1O (configuration not stated) | 31.6µM* | -5.3
Cn1cnc2c1c(=O)n(CCCSCc1ccccc1)c(=O)n2C | i | nt
COc1ccc(NC(=O)c2ccc3c(c2)C2(CCCN(C)C2)CN3C)cc1 (configuration not stated) | i | 1.7
C#CCN(C)C(=O)C[C@@H]1c2nc(NC(=O)c3ccc(OC)cc3)sc2C[C@@H]2[C@](C)(CO)[C@H](O)CC[C@]21C | ? | -0.7
COc1ccc(C(=O)N2CCn3nc(C(O)CS(C)(=O)=O)cc3C2)cn1 (configuration not stated) | i | 9.2
c1ccc(CCCN2CC[C@H](c3nnc(-c4ccccc4)o3)C2)cc1 | 31.6µM* | 24.6
C=CCNC(=O)[C@@H]1Cc2cn(Cc3cc(C)on3)c3cccc(c23)[C@H](CC(C)C)N1 | ? | -15.0
O=[S+]([O-])(NC1CCN(Cc2cccc(-c3ccc(F)c(F)c3)c2)CC1)c1cccs1 | nt | 10.1
O=[S+]1([O-])NCC2(CCCN(Cc3ccc(Cl)cc3)C2)Oc2ncccc21 (configuration not stated) | 79.4µM* | 17.6
SMILES | KDM5B inhibitor | IP6K1 inh
CCCNC(=O)Cn1ccn2nc3c(c2c1=O)CCCC3 | i | 28.6
CCc1noc(-c2cccn3c(CNC(=O)CCC4CCCC4)nnc23)n1 | 28.2µM* | -4.7
COc1ccc(F)cc1-c1ccc(CN2CCC(NC(=O)NC3CCCC3)C2)cc1 (configuration not stated) | nt | 8.1
CC(NC(=O)CCCC(=O)O)C12CC3CC(CC(C3)C1)C2 (configuration not stated) | i | nt
CN(C)[S+](=O)([O-])c1ccc2c(c1)OCCN(Cc1ccc(C(F)(F)F)cc1)C2 | ? | -7.5
COc1ccc(OC)c(CN2CCNc3cc(-c4ccccc4)ncc3C2)c1 | i | -16.1
Cn1ncc2c(C(=O)NC3CCCCC3)cc(-c3ccc(C(F)(F)F)cc3)nc21 | nt | -10.1
CC1Nc2ccccc2NC2=C1C(=O)CC(C)(C)C2 (configuration not stated) | i | nt
COc1ccc2[nH]c(=O)c(CCC(=O)N3CCCC3)cc2c1 | ? | 34.3
COC(=O)[C@@H]1Cc2c([nH]c3ccccc23)[C@H]2C[C@@H](NC(C)C)C[C@@H](c3ccc(C)cc3)N21 | 28.2µM* | -0.4
Cc1cc(C(=O)N[C@@H]2CCOC[C@H]2OCC(=O)O)sc1-c1ccccc1 | 25.1µM* | -6.5
CCOc1ccc(Cn2c(CNS(=O)(=O)c3cccc(Cl)c3)nc3cccnc32)cc1 | i | -5.5
CN1CCCC2(C1)CN(C)c1ccc(C(=O)Nc3ccc(F)cc3)cc12 (configuration not stated) | 35.5µM* | 0.8
COc1ccccc1-c1cc(C(=O)NCCc2ccc(Cl)cc2)nc2c1cnn2C | 79.4µM* | -4.9
CCCN1CCN(CCNC(=O)c2cn3ccnc(-c4ccc(OC)cc4)c3n2)CC1 | 20µM* | 20.0
CC(=O)Nc1ccc(NC(=O)c2cn(Cc3ccccc3)nc2-c2ccc(Cl)cc2)cc1 | i | nt
COC(=O)CCN(C)CC1CCCO1 (configuration not stated) | i | nt
CCc1noc(-c2cccn3c(CNC(=O)c4cc(F)ccc4F)nnc23)n1 | 28.2µM* | 7.9
COCC(=O)Nc1ccc(-c2c(C(C)C)nn(-c3cccc(F)c3)c2OC(C)=O)cc1 | i | 1.9
Cn1ccnc1CN1C[C@@H]2C[C@H]1C(=O)N(CC1CC1)c1ccccc1O2 | i | 16.7
CSc1cccc(NC(=O)C(C)SC)c1 (configuration not stated) | i | nt
CN(C)c1cc(=O)c2ccnc(Nc3ccccn3)c2o1 | ? | -13.4
COc1ccc(F)cc1-c1cccc(C(=O)NCCN[S+](=O)([O-])c2cccs2)c1 | nt | -12.2
Clc1ccc(-c2nnc([C@H]3CCN(C4CCCCC4)C3)o2)cc1 | 25.1µM* | -1.8
COc1cccc(-c2nc(-c3ccc(F)cc3)cs2)c1 | i | nt
SMILES | KDM5B inhibitor | IP6K1 inh
COC(=O)CNC(=O)c1cc(-c2ccccc2OC)c2nncn2n1 | i | 2.3
O=C1[C@H]2CN(Cc3ccc(F)c(Cl)c3)C[C@H]2C(=O)N1CCc1ccccc1 | 12.6µM* | -24.0
O=C(NC1CCOCC1)c1cc(-c2ccccc2F)cc2c1OCCN2Cc1cccnc1 | 22.4µM* | -11.8
Cc1nn2c(c1-c1ccccc1Oc1ccccc1)N(CC1CC1)CCC2 | 31.6µM* | 10.4
Cc1ccc(S(=O)(=O)N2CCC(C(=O)NCc3cnn(-c4ccccc4)c3)CC2)cc1 | i | nt
CCOc1ccc(C(=O)N2CCC3(CC2)CN(c2ncccn2)CC3CO)cc1 (configuration not stated) | 25.1µM* | -1.3
COc1ccc(Cc2nc3nccc(-c4ccncc4)n3n2)cc1 | i | 4.5
COc1ccccc1-c1cnc2n[nH]c(-c3ccccc3C)c2n1 | 7.08µM* | -4.3
COc1cc(SC)ccc1C(=O)N[C@H]1CCN2C(=O)[C@@H](CC(C)C)NC(=O)[C@@H]2C1 | i | -6.2
COCCn1cc2c3c(cccc31)CN(C(=O)CCCc1ccccc1)CC2 | 25.1µM* | 12.3
COc1cc(C(=O)Nc2ccc(N3CCCC3)nc2)cc(OC)c1OC | i | nt
COc1ccc(-c2cc3c(=O)n(CCNC(=O)Cc4ccc(C)cc4)ccn3n2)cc1 | 20µM* | 7.6
Cn1ccc2c(C(=O)NCCc3cnc[nH]3)nc(-c3ccc([S+](C)(=O)[O-])cc3)cc21 | i | 2.4
CC(NC(=O)CNC(=O)C1CCC(CNS(=O)(=O)c2ccc(Cl)cc2)CC1)c1ccccc1 (configuration not stated) | i | nt
Cn1ncc2c(C(=O)N3CCN(c4ncccn4)CC3)cc(-c3ccccc3C(F)(F)F)nc21 | nt | 0.8
COc1cccc(C(=O)NCCCNC(=O)c2nc3ccccc3c(=O)[nH]2)c1 | i | nt
CC(C)NC(=O)Nc1ccc(CN)cc1 | i | nt
COc1ccc(-c2ccc3nnc(CNC(=O)c4cccc5[nH]ccc45)n3n2)cc1 | ? | -5.7
COc1ccc(-c2nnc(SCC(=O)Nc3cc(C)on3)n2C2CCCCC2)cc1 | i | nt
CCc1noc(-c2cccn3c(CNC(=O)c4ccc(F)c(F)c4)nnc23)n1 | 3.98µM* | -2.1
Cc1noc(-c2cccn3c(CNC(=O)c4ccccc4)nnc23)n1 | 28.2µM* | -5.8
